Assay results taken from PubChem BioAssay (NCATS).
The other results are listed elsewhere or left out. Results filed as inconclusive are left out. Activity calls are given as the source filed them. The call rests on the fitted dose curve.

Target: Papain (Carica papaya) (UniProt P00784)
Assay: Selectivity profile for inhibitors of NSP2Pro chikungunya virus (CHIKV): Papain Counterscreen (AID 1964104)
Settings: purified papain protease activity, enzymatic inhibition; series mostly up to 51 µM; activity change, negative = inhibition: at the top concentration
Description: PI: Natalia J. Martinez Ph.D.
National Center for Advancing Translational Sciences (NCATS),
National Institute of Health (NIH), Rockville, Maryland
Chikungunya virus (CHIKV) is a mosquito-borne RNA virus that has emerged as one of the most important global arboviral threats in the last decade. Although the first CHIKV vaccine has recently been FDA approved for use in healthy adults at increased risk, to date, there are no available antiviral drugs for CHIKV infection. CHIKV nsP2 protease plays a crucial role in the processing of the viral polypeptide precursor to release enzymes required for viral replication, thus making it a promising drug target for antiviral discovery. Here, we established a high-throughput pipeline to identify small molecule inhibitors of nsP2 proteolytic activity. The pipeline is composed of a suite of 1,536-well in vitro assays to support quantitative high-throughput (qHTS) screening campaigns. Specifically, we developed a fluorescence resonance energy transfer (FRET)-based assay using a fluorogenic peptide substrate encompassing an endogenous cleavage site and purified recombinant protease domain (nsP2pro). Using this assay, we interrogated ~37,000 small molecules, including those in drug repurposing libraries as well as chemically diverse and medicinal chemistry-friendly compounds. Hits were selected for follow-up validation against full-length nsP2 and an additional peptide. FRET-based 1,536-well assays for papain, hepatitis C virus NS3-4A, and human furin proteases were implemented to characterize compound selectivity. […] Novel compounds were identified to be potential nsP2 inhibitors and molecular docking analyses were performed to explain the binding mode of selected hits. In vitro antiviral activity was evaluated for a subset of compounds using a high-throughput CHIKV infection assay. To our knowledge, the pipeline presented here is unprecedented for CHIKV antiviral discovery research.
PROTOCOL TABLE (as described by Inglese J, Shamu CE and Guy RK. 2007)
SEQUENCE No. (e.g., 1, 2, 3, etc.); […] (e.g., Cells, Incubation, Reagent, etc.); VALUE; DESCRIPTION.
1a; Reagent; 3 uL; Papain in assay buffer.
1b; Reagent; 3uL; Assay buffer
2; Compound; 17 nL; Echo 655 acoustic dispenser (Beckman Coulter).
3; Incubation; 15 min; room temperature in the dark.
4: Reagent; 1 uL; Z-FR-AMC in assay buffer.
5; Incubation; 15 sec, 271g; centrifugation.
6; Detection; Fluorescence; time 0, Viewlux microplate reader (PerkinElmer) 355 nm excitation, 460 nm emission
7; Incubation; 10 min; room temperature
8; Detection; Fluorescence; time 10; ViewLux microplate reader (PerkinElmer), 355 nm excitation, 460 nm emission.
NOTES (numbers refer to sequence numbers above).
1a. Medium-binding black solid-bottom Greiner plates (cat. 789176-F). Dispense 3 uL of 1.33X papain in assay buffer (100 mM sodium acetate, pH 5.5, 5 mM dl-cysteine, 0.01% Tween-20 v/v) to columns 1, 2, 5-48 via Wako/Kalypsys dispenser. Papain (cat. P4762, Sigma) was dispensed to produce 5 nM final concentration. Enzyme solution kept on ice during experiment. Prepare papain as 50% glycerol (v/v) at final concentration of 10 mg/mL (427 uM, 100 U/mL). Sources: microplates (Greiner 789176-F), papain (Sigma P4762), sodium acetate (Bioworld 40120009-2), cysteine (Sigma 861677), Tween-20 (Sigma P1379), water (GIBCO 10977-015; Gibco).
1b. Dispense 3 uL of assay buffer (100 mM sodium acetate, pH 5.5, 5 mM dl-cysteine, 0.01% Tween-20 v/v) to columns 3 and 4 via Wako/Kalypsys dispenser. Assay buffer solution kept on ice during experiment.
2. Compound addition by single pin transfer (17 nL) using Wako pintool. Compound solutions in source plate: 169 nM to 10 mM DMSO stock solutions. Final concentrations: 0.664 nM to 39.2 uM, respectively. Final DMSO concentration: 0.5% (v/v).
3. RT incubation. Kalypsys lids used as microplate coverings. Protected from light.
4. […]
On the % scale 0 is the no-effect control and ±100 the full control effect; potency means the concentration at half of the fitted maximal effect.

Papain (Carica papaya), sequence (P00784 whole entry, looked up): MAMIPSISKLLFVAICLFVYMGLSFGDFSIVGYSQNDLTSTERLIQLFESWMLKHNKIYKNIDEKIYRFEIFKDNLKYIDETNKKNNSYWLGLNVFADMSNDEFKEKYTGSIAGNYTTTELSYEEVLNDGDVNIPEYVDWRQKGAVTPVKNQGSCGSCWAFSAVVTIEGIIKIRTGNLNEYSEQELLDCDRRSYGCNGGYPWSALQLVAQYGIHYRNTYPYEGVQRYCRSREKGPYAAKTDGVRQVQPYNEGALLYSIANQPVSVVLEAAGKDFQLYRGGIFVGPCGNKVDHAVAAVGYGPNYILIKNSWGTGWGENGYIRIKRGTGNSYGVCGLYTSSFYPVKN

Row | Structure (SMILES) | activity change, negative = inhibition | Potency
1 | CCOc1ccc(NC(=O)c2c(NC(=O)Cc3ccccc3)sc3c2CCCCC3)cc1 | -3.23% (inactive) | 
2 | Cn1nnnc1Sc1ncnc2n[nH]c(-c3cccc(S(C)(=O)=O)c3)c12 | -21.7% [at 500 µM] (inactive) | 
3 | CCC(C)C(=O)OC1C(C)C2(O)C(C=C(CO)CC3(O)C(=O)C(C)=CC32)C2C(C)(C)C12OC(=O)C(C)C (stereo unspecified) | -20.1% [at 17.2 µM] (inactive) | 
4 | COC([CH2][Hg])CNC(=O)c1ccccc1OCC(=O)O (stereo unspecified) | -5.61% (inactive) | 
5 | Cc1c(S(=O)(=O)O)oc2c1C(=O)C(=O)c1c-2ccc2c1CCCC2(C)C |  | 18.3 µM (active)
6 | CCOc1ccc(NC(=O)c2c(NC(=O)Cc3ccccc3)sc3c2CCC(C)C3)cc1 (stereo unspecified) | -1.65% (inactive) | 
7 | CO[C@]1(NC(=O)CSC(F)F)C(=O)N2C(C(=O)O)=C(CSc3nnnn3CCO)CO[C@H]21 |  | 6.51 µM (active)
8 | Oc1ccc(OC2CCCCO2)cc1 (stereo unspecified) | -2.72% (inactive) | 
9 | C[C@@H]1O[C@@H](O[C@@H]2[C@@H](O)[C@H](OCCc3ccc(O)c(O)c3)O[C@H](CO[C@@H]3O[C@H](CO)[C@@H](O)[C@H](O)[C@H]3O)[C@H]2OC(=O)/C=C/c2ccc(O)c(O)c2)[C@H](O)[C@H](O)[C@H]1O | -16% (inactive) | 
10 | CCOc1ccc(N(Cc2ccccc2)C(=O)c2nc(S(C)(=O)=O)ncc2Cl)cc1 | -4.78% (inactive) | 
11 | O=C(O)c1cccc(-n2[nH]c(-c3ccccc3)cc2=O)c1 | -4.53% (inactive) | 
12 | C[C@@H]1[C@H](O)[C@@H]2OC(=O)C3=C2[C@H](CCC3)[C@@]12C[C@@H](c1ccoc1)OC2=O | -2.31% [at 33.5 µM] (inactive) | 
13 | CC(=O)N[C@@H](C(=O)O[C@H]1CCC(C)(C)[C@@H]2CCC3=C(COC3=O)[C@@]12C)C(C)C | -9% [at 33.5 µM] (inactive) | 
14 | C[C@@H]1C[C@@H](O)[C@@]23CO[C@]2(CO)C[C@@H](O)CC3[C@@]12CC(c1ccoc1)OC2=O (stereo partly specified) | -1.13% [at 33.5 µM] (inactive) | 
15 | Cc1ccc(N[S+](=O)([O-])c2cc3c(cc2N[C@@H](C)CO)NC(=O)CC3)cc1N[C@@H](C)CO | 82.5% (inactive) | 
16 | CCc1ccccc1NC(=O)c1cnn(-c2ccc(F)cc2)c1C1CCNCC1 | -3.43% (inactive) | 
